Here are results for eight compounds from PubChem BioAssay (Tox21).

Where “and” joins values, the source holds several entries; their conditions need not be identical. Equal entries are not always repeated. Inconclusive results are not listed. A structure can be active in one record and inactive in another. Calls of active or inactive are those of the source. Unless noted, calls follow the shape of the full dose curve.

A short description of assay [1]: Nuclear factor erythroid 2-related factor 2/antioxidant responsive element (Nrf2/ARE) small molecule agonists: qHTS cell viability counter screen in human keratinocytes (AID 1919968; active = well fitted curve in the direction sought with a large enough effect in the repeat runs; an effect the other way counts as inactive or inconclusive; also: nearly all actives have a fitted effect of over 55% in size; also: potency is read from the fitted curve at half-maximal effect). The method in brief:
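Seed 1,500 KeratinoSens cells per well, then incubate 5 h at 37 C/5% CO2. Add compounds in DMSO and incubate 23 h. Add CellTiter-Fluor, wait 1 h and read fluorescence.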
(In qHTS, concentration-response curves come from the screen itself.)

Assay [2] is described as follows: Nuclear factor erythroid 2-related factor 2/antioxidant responsive element (Nrf2/ARE) small molecule agonists: luciferase reporter gene qHTS assay in human keratinocytes (AID 1919969). Also: nearly all actives have a fitted effect of over 35% in size. Also: potency is read from the fitted curve at half-maximal effect.
Assay [3] deals with Gonadotropin-releasing hormone receptor (Homo sapiens) (UniProt P30968). The experiment in a line: Human gonadotropin-releasing hormone receptor (GnRHR) small molecule agonists, calcium flux assay in GnRHR-HEK293 cells (AID 1920063). Also: nearly all actives have a fitted effect of over 35% in size. The method, boiled down: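 Cells: HEK293 stably expressing human GnRHR. Steps: overnight (18 h) culture, 1 h calcium dye loading at 37 C, compound addition, kinetic fluorescence read at 480/540 nm. Each compound tested at 15 concentrations in triplicate.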
For orientation: Calcium assays in cells follow changes in intracellular calcium, usually with a dye or a luminescent sensor.

Assay [4] addresses KiSS-1 receptor (Homo sapiens) (UniProt Q969F8). The experiment in a line: Human kisspeptin (KISS1R) small molecule agonists, calcium flux assay in KISS1R-HEK293 cells (AID 1920064; active = well fitted curve in the direction sought with a large enough effect in the repeat runs; an effect the other way counts as inactive or inconclusive). The method in brief: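 Cells plated and incubated 18 h; dye added, 1 h at 37 C; compounds in DMSO pinned in; signal read at 480/540 nm every second for 3 min. Each compound tested at 15 concentrations in triplicate.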

The nature of assay [5]: G protein-coupled receptor (GPCR) small molecule agonists, calcium flux assay: HEK293 wild type cell line counter screen (AID 1920065). The method, boiled down:
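Counter-screen of the Tox21 10K library for non-specific calcium release: dye-loaded cells received compounds in DMSO and were monitored by kinetic fluorescence (480/540 nm, 3 min). Fifteen concentrations, run in triplicate.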

A short description of assay [6]: p53 small molecule agonists, cell-based qHTS assay with human liver microsomes (AID 1963577).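 Also: p53 response element beta-lactamase reporter cells with liver microsomes plus NADPH.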 The method in brief: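 With metabolic activation: human liver microsomes (0.5 mg/mL final) plus NADPH (0.5 mg/mL final) added alongside compounds to p53RE-bla cells; 16 h 37 C exposure; beta-lactamase read by LiveBLAzer fluorescence.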
Assay [7] is described as follows: p53 small molecule agonists, cell-based qHTS assay with rat liver microsomes: qHTS cell viability counter screen (AID 1963580). Also: nearly all actives have a fitted effect of over 45% in size. The method in brief: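 p53RE-bla HCT-116 cells (4,000/well) rested 5 h at 37 C, then given Tox21 compounds in DMSO with rat liver microsomes (0.5 mg/mL final) plus NADPH (0.5 mg/mL final) for 16 h at 37 C. Viability read by CellTiter-Glo luminescence after 30 min at room temperature.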

For assay [8], the target named is 5-hydroxytryptamine receptor 2A (Homo sapiens) (UniProt P28223). The assay can be described thus: 5-hydroxytryptamine receptor 2A (HTR2A) small molecule antagonists, cell-based qHTS assay (AID 1963586). Also: nearly all actives have a fitted effect of over 45% in size. Also: potency is read from the fitted curve at half-maximal effect. The method in brief: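 Antagonist-mode intracellular calcium assay: DOI (4 nM) added after 5 min compound pre-incubation at room temperature to dye-loaded HTR2A-CHO cells. Fluorescence followed for 3 min, sampled every second.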

The target in assay [9] is Muscarinic acetylcholine receptor M1 (Homo sapiens) (UniProt P11229). The assay can be described thus: Cholinergic receptor muscarinic 1 (CHRM1) small molecule antagonists, cell-based qHTS assay (AID 1963588). Also: nearly all actives have a fitted effect of over 40% in size. The method in brief:
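CHRM1-CHO calcium-flux assay, antagonist mode. Cells were seeded 18 h, dye-loaded 1 h at 37 C and given compound for 5 min at RT, then acetylcholine was added at 50nM. FDSS fluorescence was read 3 min; 15 concentrations, three runs.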

For assay [10] the target is unchanged. The assay can be described thus: Cholinergic receptor muscarinic 1 (CHRM1) small molecule agonists, cell-based qHTS assay (AID 1963589). Also: nearly all actives have a fitted effect of over 35% in size. The method, boiled down:
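Agonist-mode qHTS in CHO cells stably carrying human muscarinic M1. Intracellular calcium is tracked by fluorescence every second after compound transfer; each compound runs at 15 concentrations in three independent runs.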

Assay [11] in a line: cAMP Responsive Elements (CRE) small molecule antagonists, cell-based qHTS assay (AID 1963591; active = well fitted inhibition curve with a large enough effect in the signal ratio in the repeat runs, not every such curve was filed as active; the % refers to the signal ratio). The method in brief: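 Antagonist mode: test compounds are co-incubated with the adenylyl cyclase activator NKH477 (0.25 uM final) on CRE-bla HEK293T cells for 3 h at 37 °C, followed by LiveBLAzer substrate loading.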
Assay [12] deals with D(2) dopamine receptor (Homo sapiens) (UniProt P14416). The experiment in a line: Dopamine D2 receptor (DRD2) small molecule agonists, cell-based qHTS assay (AID 1963594). Also: nearly all actives have a fitted effect of over 35% in size. The method, boiled down: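 HEK293 cells stably expressing DRD2 were cultured 24 h at 37 C, then given Ro20-1724 (0.1 mM final) and compounds for 10 min at room temperature. NKH477 (200nM) was then added for 30 min. cAMP was read by HTRF.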

For assay [13] the target is unchanged. The experiment in a line: Dopamine D2 receptor (DRD2) small molecule antagonists, cell-based qHTS assay (AID 1963595; active = well fitted inhibition curve with a large enough effect in the signal ratio in the repeat runs, with a control signal flat; the % refers to the signal ratio). The method, boiled down: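 DRD2-HEK293; 0.1 mM Ro20-1724; cpd 10 min RT; NKH477 200 nM + quinpirole 12 nM, 30 min RT; HTRF cAMP (cAMP-d2/anti-cAMP cryptate), 665/620 nm ratio after 1 h.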
A short description of assay [14]: p53 small molecule agonists, cell-based qHTS assay with human liver microsomes: qHTS cell viability counter screen (AID 1963579). Also: nearly all actives have a fitted effect of over 45% in size. Also: potency is read from the fitted curve at half-maximal effect. The method, boiled down:
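Metabolic activation used human liver microsomes and NADPH, both 0.5 mg/mL final, over 16 hours at 37 C on p53RE-bla cells (4,000/well). Cytotoxicity measured by CellTiter-Glo luminescence, 30 min at room temperature.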

The nature of assay [15]: p53 small molecule agonists, cell-based qHTS assay: qHTS cell viability counter screen (AID 1963581). Also: nearly all actives have a fitted effect of over 45% in size. Also: potency is read from the fitted curve at half-maximal effect. The method in brief: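 Cells: HCT-116 with p53 response element-driven beta-lactamase. Treatment: 16 h, 37 C, compounds in DMSO. Read: CellTiter-Glo luminescence after 30 min RT.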
Assay [16] can be described thus: p53 small molecule agonists, cell-based qHTS assay (AID 1963582; active = well fitted activation curve with a large enough effect in the signal ratio in the repeat runs, not every such curve was filed as active; the % refers to the signal ratio). The method in brief: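 Quantitative HTS in p53RE-bla cells: after a 5 h settling period, compounds delivered in DMSO were left on cells for 16 h at 37 C, and reporter induction was measured as fluorescence following 2 h substrate loading.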
The target in assay [17] is 5-hydroxytryptamine receptor 2A (Homo sapiens) (UniProt P28223). The assay can be described thus: 5-hydroxytryptamine receptor 2A (HTR2A) small molecule agonists, cell-based qHTS assay (AID 1963587). Also: nearly all actives have a fitted effect of over 30% in size. The method in brief:
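HTR2A-CHO cells, plated 18 h at 37 C/5% CO2, dye-loaded 1 h at 37 C; compounds in DMSO added by pin tool (agonist mode). Intracellular calcium flux read as kinetic fluorescence on FDSS over 2 min at 1 s intervals.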

The nature of assay [18]: cAMP Responsive Elements (CRE) small molecule agonists, cell-based qHTS assay (AID 1963590). The method in brief: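 Agonist mode qHTS in CRE-bla HEK 293T cells: compounds dosed from DMSO for 3 h at 37 C/5% CO2, followed by LiveBLAzer B/G FRET substrate for 2 h at room temperature.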
Assay [19] addresses Beta-2 adrenergic receptor (Homo sapiens) (UniProt P07550). The assay can be described thus: Adrenergic beta2 receptor (ADRB2) small molecule antagonists, cell-based qHTS assay (AID 1963592). Also: series mostly up to about 92 µM; nearly all actives have a fitted effect of over 50% in size. The method in brief: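 Cells (CHO, stable ADRB2 overexpression) incubated 18-20hr at 37C; compounds added from DMSO; agonist mix (1nM isoproterenol, 100uM IBMX, 25uM Ro-20-1724) added; 0.5hr RT; d2-cAMP and anti-cAMP-cryptate added; 1hr RT; 665/615 nm read.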

The target is the same in assay [20]. The assay can be described thus: Adrenergic beta2 receptor (ADRB2) small molecule agonists, cell-based qHTS assay (AID 1963593).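 Also: CHO cells stably overexpressing human ADRB2.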 The method in brief:
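CHO cells stably over-expressing ADRB2 were plated overnight at 37C, then dosed with compounds plus a stimulation mix containing 100uM IBMX and 25uM Ro-20-1724 for 0.5hr at room temperature. cAMP was measured by HTRF competition, 1hr.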

Chain of Gonadotropin-releasing hormone receptor (Homo sapiens) (P30968 whole entry, looked up): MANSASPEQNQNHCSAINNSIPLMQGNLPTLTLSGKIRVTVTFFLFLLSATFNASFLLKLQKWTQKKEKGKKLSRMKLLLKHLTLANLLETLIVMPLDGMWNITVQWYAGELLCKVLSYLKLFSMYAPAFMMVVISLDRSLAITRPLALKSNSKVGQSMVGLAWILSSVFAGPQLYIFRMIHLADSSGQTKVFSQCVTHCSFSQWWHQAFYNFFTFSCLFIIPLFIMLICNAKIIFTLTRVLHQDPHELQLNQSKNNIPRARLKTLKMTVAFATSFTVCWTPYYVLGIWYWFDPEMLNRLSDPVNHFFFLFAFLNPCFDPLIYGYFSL
Chain of KiSS-1 receptor (Homo sapiens) (Q969F8 whole entry, looked up): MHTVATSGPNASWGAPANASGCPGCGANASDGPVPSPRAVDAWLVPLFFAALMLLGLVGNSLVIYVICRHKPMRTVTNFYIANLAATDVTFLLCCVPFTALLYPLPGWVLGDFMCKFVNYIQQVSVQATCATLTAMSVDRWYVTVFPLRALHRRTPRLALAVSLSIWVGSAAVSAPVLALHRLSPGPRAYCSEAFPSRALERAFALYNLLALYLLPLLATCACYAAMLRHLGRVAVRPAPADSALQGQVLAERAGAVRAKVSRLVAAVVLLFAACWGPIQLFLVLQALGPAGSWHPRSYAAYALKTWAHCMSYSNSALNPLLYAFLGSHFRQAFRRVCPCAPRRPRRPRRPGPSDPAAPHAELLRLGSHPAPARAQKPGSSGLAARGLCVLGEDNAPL
Chain of D(2) dopamine receptor (Homo sapiens) (P14416 whole entry, looked up): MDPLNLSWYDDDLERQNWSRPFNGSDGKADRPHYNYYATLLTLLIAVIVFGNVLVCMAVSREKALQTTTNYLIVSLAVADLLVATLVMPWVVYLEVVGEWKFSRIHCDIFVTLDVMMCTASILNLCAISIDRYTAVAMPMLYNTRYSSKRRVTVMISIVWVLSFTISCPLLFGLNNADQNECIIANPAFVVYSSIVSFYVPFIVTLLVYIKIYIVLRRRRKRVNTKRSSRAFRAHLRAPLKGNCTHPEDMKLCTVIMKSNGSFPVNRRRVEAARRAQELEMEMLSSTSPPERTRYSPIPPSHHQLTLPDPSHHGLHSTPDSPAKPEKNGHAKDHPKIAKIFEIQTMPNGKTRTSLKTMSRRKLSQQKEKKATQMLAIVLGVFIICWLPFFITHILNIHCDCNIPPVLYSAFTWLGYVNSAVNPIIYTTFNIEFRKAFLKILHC
Chain of Muscarinic acetylcholine receptor M1 (Homo sapiens) (P11229 whole entry, looked up): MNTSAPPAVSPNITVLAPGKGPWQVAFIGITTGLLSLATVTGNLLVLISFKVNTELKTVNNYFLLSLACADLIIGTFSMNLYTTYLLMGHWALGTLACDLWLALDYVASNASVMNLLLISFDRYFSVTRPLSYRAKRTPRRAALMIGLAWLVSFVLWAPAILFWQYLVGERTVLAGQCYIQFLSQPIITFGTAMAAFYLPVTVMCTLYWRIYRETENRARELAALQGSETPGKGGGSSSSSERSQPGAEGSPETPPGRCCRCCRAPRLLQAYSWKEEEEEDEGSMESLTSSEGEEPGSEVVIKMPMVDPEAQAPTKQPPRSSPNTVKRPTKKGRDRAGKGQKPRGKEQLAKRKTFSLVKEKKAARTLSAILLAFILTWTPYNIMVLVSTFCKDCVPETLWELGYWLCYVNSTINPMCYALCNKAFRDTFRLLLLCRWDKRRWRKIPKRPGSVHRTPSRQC
Chain of 5-hydroxytryptamine receptor 2A (Homo sapiens) (P28223 whole entry, looked up): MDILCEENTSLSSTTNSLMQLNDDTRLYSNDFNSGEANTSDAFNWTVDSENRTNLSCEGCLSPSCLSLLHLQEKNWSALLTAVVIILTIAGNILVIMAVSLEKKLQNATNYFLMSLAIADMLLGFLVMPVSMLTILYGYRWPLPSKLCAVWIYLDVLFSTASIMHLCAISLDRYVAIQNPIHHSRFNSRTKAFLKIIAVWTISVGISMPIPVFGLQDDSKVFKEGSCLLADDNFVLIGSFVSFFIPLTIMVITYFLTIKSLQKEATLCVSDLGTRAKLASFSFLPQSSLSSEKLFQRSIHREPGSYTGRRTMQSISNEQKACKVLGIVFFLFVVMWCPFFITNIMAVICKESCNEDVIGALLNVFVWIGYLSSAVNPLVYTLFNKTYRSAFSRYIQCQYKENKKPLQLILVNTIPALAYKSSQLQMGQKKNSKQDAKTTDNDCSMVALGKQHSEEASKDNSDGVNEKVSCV
Chain of Beta-2 adrenergic receptor (Homo sapiens) (P07550 whole entry, looked up): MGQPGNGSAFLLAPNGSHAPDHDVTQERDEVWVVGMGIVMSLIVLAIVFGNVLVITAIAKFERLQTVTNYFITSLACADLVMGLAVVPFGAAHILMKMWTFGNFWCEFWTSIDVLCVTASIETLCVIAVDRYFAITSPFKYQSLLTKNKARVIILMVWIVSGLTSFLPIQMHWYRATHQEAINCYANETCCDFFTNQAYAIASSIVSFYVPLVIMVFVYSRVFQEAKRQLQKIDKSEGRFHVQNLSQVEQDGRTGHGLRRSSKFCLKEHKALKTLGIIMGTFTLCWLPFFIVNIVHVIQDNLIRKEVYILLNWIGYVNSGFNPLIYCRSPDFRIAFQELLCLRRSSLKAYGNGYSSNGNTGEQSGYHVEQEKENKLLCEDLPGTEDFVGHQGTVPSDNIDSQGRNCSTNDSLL

Turning to `CCCOC(=O)c1cc(O)c(O)c(O)c1`, the Potency entry in [1], in assay [2], in assay [3], in assay [4], in [5] and in [6] was “inactive” in each case. The Potency result in assay [7], in assay [8], in assay [9], in assay [10], in assay [11] and in assay [12] was “inactive” each time. The Potency result in assay [13] is “inactive”.
As for `C[C@]12CC[C@@H]3c4ccc(O)cc4C[C@@H](CCCCCCCCCS(=O)CCCC(F)(F)C(F)(F)F)[C@H]3[C@@H]1CC[C@@H]2O` (some centres not stated), the Potency entry in [1] is “inactive and 4.73 µM (active)”. Moreover, the Potency entry in [2], in [3], in assay [4], in [5], in assay [6] and in [14] was “inactive” each time. Further, the Potency entry in [7], in assay [15], in assay [16], in assay [8], in assay [17] and in assay [9] was “inactive” each time. The Potency result in [10], in assay [18], in assay [11], in assay [19], in assay [12] and in assay [13] was “inactive” in each case.
Take `NC(=O)NC1NC(=O)NC1=O` (configuration not stated): the Potency result in assay [1], in [2], in [3], in [4], in [5] and in [6] was “inactive” each time. The Potency result in [7], in [16], in assay [8], in assay [17], in [9] and in assay [10] was “inactive” in each case. Further, the Potency result in assay [18], in assay [11], in [19], in [20] and in [12] was “inactive” in each case.
Consider `c1ccc2scnc2c1`, for which the Potency entry in assay [1], in [2], in assay [3], in [4], in [5] and in assay [6] was “inactive” each time. In addition, the Potency result in [14], in [7], in assay [15], in assay [16], in assay [8] and in [17] was “inactive” throughout. Further, the Potency result in [9], in assay [10], in [18], in [11], in assay [19] and in [20] was “inactive” each time. Besides, the Potency result in [12] and in assay [13] was “inactive” throughout.
With `CC(C)(Oc1ccc(Cl)cc1)C(=O)O`, the Potency result in [1], in [2], in assay [3], in assay [4], in assay [5] and in [6] was “inactive” in each case. The Potency entry in [7], in [16], in assay [18], in assay [11], in [19] and in assay [20] was “inactive” in each case. Moreover, the Potency entry in assay [12] and in assay [13] was “inactive” throughout.
`COc1cc([C@@H]2c3cc4c(cc3[C@H](O)[C@H]3COC(=O)[C@H]23)OCO4)cc(OC)c1OC`: the Potency result in assay [1], in assay [3], in assay [4], in [5], in assay [6] and in assay [7] was “inactive” throughout. For the same compound, the Potency entry in assay [16], in assay [20], in assay [12] and in assay [13] was “inactive” each time. In addition, the Potency in [2] was 54.4 nM (active) and 53.1 nM (active).
On to `Nc1cc(Cl)c(-c2cc(Cl)c(N)cc2Cl)cc1Cl`, for which the Potency is 27.3 µM (active) and 48.6 µM (active) in assay [1]; 3.06 µM (active) and inactive in [2]; 51.3 µM (active) in assay [14]; 32.4 µM (active) in assay [15]; 5.29 µM (active) in assay [8]. Further, the Potency entry in assay [3], in assay [4], in assay [5], in [6], in assay [17] and in assay [10] was “inactive” each time. In addition, the Potency entry in [19], in assay [12] and in assay [13] was “inactive” in each case.
Regarding `COc1ccc(CCC(C)=O)cc1`, the Potency result in assay [1], in [2], in assay [3], in assay [4], in [5] and in [6] was “inactive” throughout. Moreover, the Potency result in assay [14], in assay [7], in assay [15], in assay [16], in [8] and in assay [17] was “inactive” each time. The Potency entry in assay [9], in assay [10], in [18], in assay [19], in assay [20] and in assay [12] was “inactive” in each case. In addition, the Potency result in assay [13] was “inactive”.
